Experiment [1] can be described thus: inhibitors of TNFa-induced NFkB p65 translocation, primary screen, imaging, HUVEC, MLSMR starter and 10KST1 sets (AID 438;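 active means inhibition above 20% together with a positive visual image hit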;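 further: compound added about 3h40 before a 20 min TNFalpha stimulation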;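 on inhibition: signal is the nuclear over cytoplasmic p65 intensity ratio per well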). The note with it: HUVEC TNFa-induced p65 nuclear translocation; cell count: measured here: nuclei count (cytotoxicity indicator), at 2.08 µM; inhibition: at 2 µM, stronger effect = higher value, 0% TNFa-plus-vehicle, 100% no-TNFa wells.
Experiment [2] can be described thus: reduction of polyQ htt aggregates in cells – imaging, exon1htt(103Q)mCFP cells, high-content imaging, primary screen (AID 483).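 Further: compound exposure lasted 3 days before fixation.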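 On nuclei count: percent of the per-plate median nuclei count of sample wells.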 The note with it: exon1htt(103Q)mCFP cell line, aggregate imaging, at 2 µM; inhibition of aggregation: stronger effect = higher value; nuclei count: measured here: cell count, toxicity.
Experiment [3] can be described thus: endothelial E-selectin expression blockers – imaging, HUVEC, immunofluorescence, MLSMR starter and 10KST1 sets, primary screen (AID 487;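 active means visually confirmed hit in the image check and inhibition above 20%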;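 on inhibition: signal is fraction of cell area covered by stained E-selectin grains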;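 on nuclei count: 100% = median nuclei count of all wells on the same plate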). The note with it: HUVEC TNFalpha-induced E-selectin immunofluorescence imaging, at 2 µM; inhibition: stronger effect = higher value; nuclei count: measured here: cell number, toxicity.
For experiment [4], the target named is Voltage-gated potassium channel subunit beta-2 (Rattus norvegicus) (UniProt P62483). In words: inhibitors of rat Kvbeta2 reductase activity – biochemical, NADPH fluorescence, primary screen (AID 622;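 active means fluorescence slope higher than the sample average by over 3 SD, cut at about -0.22 in these data, passing the limit was not always enough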;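 further: slope of raw intensity against log time taken from 70 to 1610 s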). The note with it: recombinant KvBeta, 4-cyanobenzaldehyde reduction, at 10 µM, stronger effect = higher value.
For experiment [5] the target is unchanged. Kind of experiment: enhancers of rat Kvbeta2 NADPH turnover – biochemical, NADPH fluorescence, primary screen (AID 623;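 active means NADPH fluorescence slope more negative than the mean of all samples by about 3 SD, 99.7% confidence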;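 further: fluorescence intensity change per second fitted from 20 to 320 s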). The note with it: Recombinant KvBeta, NADPH fluorescence decrease slope, 10 min; at 10 µM; stronger effect = lower value.
In experiment [6] the target is Alpha-2C adrenergic receptor (Homo sapiens) (UniProt P18825). Kind of experiment: compounds altering alpha2C-coupled GIRK flux – cell-based, HEK293 alpha2C/GIRK1/2, thallium flux, primary screen (AID 624;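 active means fluorescence slope after compound addition differing from the mean of all screened samples at 99.7% confidence, in either direction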;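 further: slope of fluorescence ratio to pre-addition baseline per second over 15 to 24 s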). The note with it: thallium flux BTC fluorescence, at 10 µM, actives lie on both sides.
Experiment [7] is described as follows: blockers of RIG-like receptor reporter activation – cell-based, Sendai virus stimulus, luciferase, 10K MLSCN set, TLR/RLR signaling modifier project, primary screen (AID 602276;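 active means inhibition at or above 50% at 10 µM; inactive means inhibition below 50%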;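 further: firefly luciferase from ISG56 promoter only with Renilla not read in this screen; 0% = Sendai virus plus DMSO and 100% = medium plus DMSO without virus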). The note with it: HEK293 RL24 IRF3 luciferase reporter, at 10 µM, stronger effect = higher value.
Experiment [8] in a line: TLR3 IRF3 reporter activation blockers – cell-based, poly I:C stimulus, luciferase, 10K MLSCN set, primary screen (AID 602277;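 active means inhibition of the reporter signal at or above 50%; inactive means inhibition below 50%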). The note with it: HEK293-TLR3 RL24 IRF3 luciferase reporter, at 10 µM, stronger effect = higher value.

Structures are written as SMILES. Activity calls are given as the source filed them.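 How the source made its calls, unless noted: active means visual image review flags a hit and inhibition of aggregation exceeds 20%; inconclusive means visual hit but inhibition at or below 20%; inactive means no hit on visual image review.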

Chain of Voltage-gated potassium channel subunit beta-2 (Rattus norvegicus) (P62483 whole entry, looked up): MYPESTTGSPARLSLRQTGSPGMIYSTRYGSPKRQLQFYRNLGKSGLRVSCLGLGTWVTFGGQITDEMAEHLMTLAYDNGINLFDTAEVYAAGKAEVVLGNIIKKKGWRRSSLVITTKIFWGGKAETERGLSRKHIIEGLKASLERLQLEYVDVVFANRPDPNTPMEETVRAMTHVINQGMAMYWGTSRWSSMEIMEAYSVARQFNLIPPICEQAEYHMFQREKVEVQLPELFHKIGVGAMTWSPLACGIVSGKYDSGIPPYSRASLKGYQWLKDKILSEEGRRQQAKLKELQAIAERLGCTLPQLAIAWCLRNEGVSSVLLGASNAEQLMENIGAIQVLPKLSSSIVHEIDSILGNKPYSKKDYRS
Chain of Alpha-2C adrenergic receptor (Homo sapiens) (P18825 whole entry, looked up): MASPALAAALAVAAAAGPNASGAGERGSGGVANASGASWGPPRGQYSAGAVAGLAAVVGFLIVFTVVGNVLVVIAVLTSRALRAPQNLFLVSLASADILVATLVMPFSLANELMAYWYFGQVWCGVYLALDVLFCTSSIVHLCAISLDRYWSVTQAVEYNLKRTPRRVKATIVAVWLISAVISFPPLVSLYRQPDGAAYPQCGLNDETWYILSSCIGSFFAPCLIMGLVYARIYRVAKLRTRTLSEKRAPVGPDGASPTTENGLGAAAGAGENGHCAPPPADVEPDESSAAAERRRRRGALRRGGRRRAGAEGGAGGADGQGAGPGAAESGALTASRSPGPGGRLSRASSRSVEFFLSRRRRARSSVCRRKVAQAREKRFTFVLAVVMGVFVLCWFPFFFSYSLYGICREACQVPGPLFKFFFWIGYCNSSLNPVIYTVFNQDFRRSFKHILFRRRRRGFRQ

For the compound `O=C1CCCC2=C1C(c1cccc(Br)c1)n1nc(-c3ccco3)nc1N2` (centres undefined), the cell count in experiment [1] was 568. For the same compound, the inhibition was -1.5% (inactive) in experiment [1], 11.1% (inactive) in experiment [3], 9.76% (inactive) in experiment [7] and 24.2% (inactive) in experiment [8]. The inhibition of aggregation in experiment [2] was -10.2% (inactive). In addition, the nuclei count in experiment [2] was 100%; in experiment [3], 109%. Further, in experiment [4], the fluorescence slope was -0.523 (inactive). In addition, in experiment [5], the NADPH fluorescence slope was -2.2e-05 (inactive). For the same compound, in experiment [6], the slope was 0.00646 (inactive).
With `c1ccc(Cn2nnnc2CN2CCN(c3ncccn3)CC2)cc1`, in experiment [1], the cell count is 717. Also, the inhibition in experiment [1] was -8.1% (inactive); in experiment [3] it was -11.1% (inactive); in experiment [7], 11.4% (inactive); in experiment [8] it was 20.1% (inactive). Further, the inhibition of aggregation in experiment [2] was -12.8% (inactive). Further, the nuclei count in experiment [2] was determined as 114%; in experiment [3], 130%. Moreover, the fluorescence slope in experiment [4] is -0.585 (inactive). Further, in experiment [5], the NADPH fluorescence slope is -4.5e-05 (inactive). For the same compound, the slope in experiment [6] is 0.0043 (inactive).
Turning to `O=c1oc2c3c4c(cc2s1)CCCN4CCC3`, the cell count in experiment [1] was determined as 441. Also, the inhibition in experiment [1] is 7.4% (inactive); in experiment [3], -17.7% (inactive); in experiment [7] it was 7.3% (inactive); in experiment [8] it was 31.7% (inactive). For the same compound, the inhibition of aggregation in experiment [2] is -6.4% (inactive). Besides, the nuclei count in experiment [2] amounted to 100%; in experiment [3], 119%. The fluorescence slope in experiment [4] is -0.463 (inactive). Also, the NADPH fluorescence slope in experiment [5] is -6e-05 (inactive). The slope in experiment [6] is 0.00368 (inactive).
In the case of `CCOCCCNC(=O)C(NC(=O)c1ccccn1)c1ccc(C)cc1` (centres undefined), the cell count in experiment [1] turned out to be 314. Also, the inhibition in experiment [1] was -13.4% (inactive); in experiment [3] it was -18.5% (inactive); in experiment [7], 15.1% (inactive); in experiment [8], 18.1% (inactive). Besides, the inhibition of aggregation in experiment [2] is 2.7% (inactive). Also, the nuclei count stood at 116% in experiment [2] and 111% in experiment [3]. For the same compound, in experiment [4], the fluorescence slope is -0.592 (inactive). Besides, the NADPH fluorescence slope in experiment [5] is -4e-05 (inactive). Further, the slope in experiment [6] was 0.00635 (inactive).
Turning to `O=C(CCCc1cccs1)Nc1nc2c(s1)CCCC2`, the cell count in experiment [1] was 613. For the same compound, the inhibition is 9.3% (inactive) in experiment [1], -164% (inactive) in experiment [3], -29.3% (inactive) in experiment [7] and -48.8% (inactive) in experiment [8]. Further, the inhibition of aggregation in experiment [2] is -20.4% (inactive). Besides, the nuclei count came to 102% in experiment [2] and 150% in experiment [3]. Further, the fluorescence slope in experiment [4] was -0.461 (inactive). Further, in experiment [5], the NADPH fluorescence slope was -2.9e-05 (inactive). Moreover, the slope in experiment [6] is 0.00629 (inactive).
Regarding `CCN(CC)c1nc(N(CC)CC)[nH]c(=O)n1`, the cell count in experiment [1] was determined as 477. In addition, the inhibition in experiment [1] is -6.5% (inactive); in experiment [3] it was -0.4% (inactive); in experiment [7] it was 3.82% (inactive); in experiment [8] it was -16% (inactive). Further, the inhibition of aggregation in experiment [2] was 15.2% (inactive). Further, the nuclei count in experiment [2] came to 92.1%; in experiment [3] it was 59.6%. The fluorescence slope in experiment [4] was -0.512 (inactive). Moreover, in experiment [5], the NADPH fluorescence slope was -3.2e-05 (inactive). Also, the slope in experiment [6] is 0.00579 (inactive).
As for `O=C(c1cnn2c1NC(c1ccco1)CC2C(F)(F)F)N1CCN(c2cccc(Cl)c2)CC1` (centres undefined), the cell count in experiment [1] came out at 313. Besides, the inhibition was -3.8% (inactive) in experiment [1], -38.6% (inactive) in experiment [3], 46.3% (inactive) in experiment [7] and 19.8% (inactive) in experiment [8]. Besides, the inhibition of aggregation in experiment [2] was -7.8% (inactive). The nuclei count in experiment [2] came out at 114%; in experiment [3], 126%. In addition, the fluorescence slope in experiment [4] was -0.382 (inactive). For the same compound, the NADPH fluorescence slope in experiment [5] was -6e-05 (inactive). Also, the slope in experiment [6] was 0.00418 (inactive).
In the case of `CCCCCCC(C)n1[nH]c(=O)c2c(C)cc(=O)[nH]c21` (centres undefined), the cell count in experiment [1] was found to be 675. Besides, the inhibition in experiment [1] is 8.2% (inactive); in experiment [3], -6.2% (inactive); in experiment [7] it was 3.89% (inactive); in experiment [8], -2.25% (inactive). In experiment [2], the inhibition of aggregation was -12.3% (inactive). The nuclei count in experiment [2] was 105%; in experiment [3], 91.9%. In addition, the fluorescence slope in experiment [4] was -0.61 (inactive). The NADPH fluorescence slope in experiment [5] was -1.7e-05 (inactive). In experiment [6], the slope is 0.00325 (inactive).
`Cc1ccn2cc(CCNC(=O)CC(C)(C)C)nc2c1`: the cell count in experiment [1] stood at 316. Moreover, the inhibition in experiment [1] was 6.4% (inactive); in experiment [3] it was -3.4% (inactive); in experiment [7] it was 3.87% (inactive); in experiment [8] it was 5.08% (inactive). The inhibition of aggregation in experiment [2] was -9.1% (inactive). In addition, the results for the nuclei count in experiment [2] and in experiment [3] were 95.6% and 104%, respectively. Further, in experiment [4], the fluorescence slope is -0.307 (inactive). For the same compound, in experiment [5], the NADPH fluorescence slope is -5.9e-05 (inactive). In addition, in experiment [6], the slope is 0.00588 (inactive).
